Measurements: PubChem BioAssay (NCATS)
Results filed as inconclusive are left out. Unmarked numbers belong to inactive results. Calls come from the whole dose curve; as a rule, active = well fitted cell-killing curve with a large enough effect; inconclusive = small, poorly fitted or top-dose-only effect; inactive = flat fitted curve, though single readings scatter.

assay: Cell Viability - LYMP2-002 (AID 977); settings: LYMP2-002 lymphoblastoid cell viability, qHTS; series mostly up to 92.2 µM; activity change, negative = cytotoxic: at the top concentration;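 note: compound exposure lasted 24 h at 37 °C; plate controls were DMSO only for no effect and 92 µM tetraoctylammonium bromide for full effect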
Excerpt: NIH Chemical Genomics Center [NCGC]
NIH Molecular Libraries Screening Centers Network [MLSCN]
National Institutes of Environmental Health Sciences [NIEHS]
National Toxicology Program [NTP]
We have developed a 1536-well cell-based assay for quantitative high throughput screening (qHTS) against a number of cell lines to determine in vitro cytotoxicity of small molecules. This particular assay uses a human lymphoblastoid cell line (LYMP2-002) purchased from Coriell Institute for Medical Research.
NCGC Assay Protocol Summary:
The CellTiter-Glo luminescent cell viability assay (Promega) is a homogeneous method to measure the number of viable cells in culture. The end point readout of this assay is based on quantitation of intracellular ATP, an indicator of metabolic activity, using the luciferase reaction. Luciferase catalyzes the oxidation of beetle Luciferin to oxyluciferin and light in the presence of ATP. The luminescent signal is proportional to amount of ATP present.
Using the CellTiter-Glo luminescent cell viability assay, the amount of cellular ATP was measured in the lymphoblastoid cell line with complete culture medium following compound treatment for 24 hours. The assay was performed in opaque white Kalypsys 1536-well plates. In the screen, tetraoctylammonium bromide was used as positive control. Library compounds were measured for their ability to cause acute toxicity in the cell line, as reflected by a decrease in intracellular ATP levels, in a concentration-dependent manner. […] AC50 values were determined from concentration-response data modeled with the standard Hill equation.
qHTS protocol for CellTiter Glo lymphoblastoid cellular assay
[Step] [Parameter] [Value] [Description]
1. Reagent; 5 uL; 2500 lymphoblastoid cells/well
2. Time; 5 hr; 37 C incubation
4. Controls; 23 nL; Tetraoctylammonium bromide 6.4pM to 92 uM
5. Time; 24 hr; 37 C incubation
6. Reagent; 5 uL; CellTiter Glo reagent
7. Time; 30 min; Room Temperature
8. Detection; Luminescence; Viewlux plate reader
Keywords: cell viability, cytotoxicity, lymphoblastoid cell line, luminescence, NTPHTS, NTPHTS_NCGC, NIEHS, DSSTox, MLSMR, MLSCN, NIH Roadmap, qHTS, NCGC

SMILES | activity change, negative = cytotoxic
O=C(O)CCl | -13.9%
CCOP(=S)(OCC)Oc1nc(Cl)c(Cl)cc1Cl | -8.31%
CCN(CC)CCO | 6.83%
CCOC(=O)CC(SP(=O)(OC)OC)C(=O)OCC (stereo not given) | 17.1%
COc1ccccc1N | -6.39%
O=[N+]([O-])c1ccccc1-c1ccccc1 | 16.2%
C=CCBr | -6.09%
CCBr | 6.37%
CC12CC1(C)C(=O)N(c1cc(Cl)cc(Cl)c1)C2=O (stereo not given) | -5.48%
CC(C)(C)C(O)(CCc1ccc(Cl)cc1)Cn1cncn1 (stereo not given) | -12.7%
CCCC[N+](=O)[O-] | 9.76%
CCCBr | 16.1%
Cc1ccc(N)cc1Cl | 1.21%
CCCCCCCCCCCCCl | 2.66%
C/C=C/CC#N | 4.41%
Oc1ccc(Cl)c(Cl)c1 | -13.2%
C(CCOCC1CO1)COCC1CO1 (stereo not given) | -8.9%
CCC(Cl)[N+](=O)[O-] (stereo not given) | -2.56%
C1CC2OC2CC1C1CO1 (stereo not given) | -3%
CN(C)c1ccc(N(C)C)cc1 | -40.6%

SMILES | activity change, negative = cytotoxic
Cc1ccc(N)cc1N | -10%
COC(C)(C)C | -2.59%
CCOS(C)(=O)=O | -17%
Nc1ccc(Oc2ccc(N)cc2)cc1 | 9.66%
Cc1cccc(N)c1C | -16.8%
Oc1ccc(Cl)c(Cl)c1Cl | -3.16%
FC(Cl)(Cl)Cl | 5.19%
COc1cc(-c2ccc(N)c(OC)c2)ccc1N | 1.24%
CCOC(=O)C1OC1(C)c1ccccc1 (stereo not given) | -1.57%
C=COC(C)=O | -9.44%
CSSC | 4.61%
Nn1cnnc1 | -9.63%
N#C/C(N)=C(/N)C#N | -8.24%
Oc1cc(Cl)ccc1Cl | -8.61%
O=C(O)CBr | -8.94%
Oc1cc(Cl)cc(Cl)c1 | -0.472%
Brc1cccc(-c2ccccc2)c1 | -9.72%
ClCCOCCCl | -16.6%
CCCN(CCC)c1c([N+](=O)[O-])cc(C(F)(F)F)cc1[N+](=O)[O-] | 6.03%
CC(Cl)(Cl)Cl | -9.87%
